Several values for one entry are separate records, joined by “and”; a condition that tells them apart may be missing. Equal entries are not always repeated. Where a structure was tested more than once in an assay, its records may differ in their call. Activity calls are given as the source filed them. The calls were made as follows: active = hit-call score of the fitted dose curve at least 0.9, where 1 is the maximum; inactive = score below 0.9.
Tests used:
[1] = read-out: Monocyte Chemoattractant Protein-1 (MCP1), CCL2 (gene 6347); assay: BSK_LPS_MCP1: BioMAP Diversity Plus: LPS Assay for Monocyte Chemoattractant Protein-1 (MCP1) Biomarker Activity (AID 2283081); conditions: primary human HUVEC with PBMC; actives raise or lower the signal;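 as to AC50: secreted MCP-1 protein quantified by ELISA in culture supernatant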
Procedure, shortened: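 HUVEC plus PBMC co-culture (human primary cells, LPS system) exposed to test chemical for 24 h; MCP-1 measured by ELISA. Bidirectional curve fitting against DMSO baseline; parallel SRB total-protein staining flags overt cytotoxicity.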

[2] = BSK_LPS_PGE2: BioMAP Diversity Plus: LPS Assay for Prostaglandin E2 (PGE2) Biomarker Activity (AID 2283082); conditions: primary human HUVEC with PBMC; actives raise or lower the signal;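 as to AC50: secreted prostaglandin E2 measured by ELISA in LPS-stimulated co-culture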
Procedure, shortened: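 Compounds were added to the LPS co-culture of endothelium and PBMC, and PGE2 was measured by ELISA after 24 h. Responses in either direction were fitted with DMSO as baseline.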

[3] = read-out: Tissue Factor, F3 (gene 2152); assay: BSK_LPS_TissueFactor: BioMAP Diversity Plus: LPS Assay for Tissue Factor Biomarker Activity (AID 2283084); conditions: primary human HUVEC with PBMC; actives raise or lower the signal
Procedure, shortened: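 Human umbilical vein endothelial cells co-cultured with peripheral blood mononuclear cells were dosed and stimulated with LPS. Cell-surface CD142 was quantified by ELISA at 24 h. Activity was fitted bidirectionally against DMSO baseline.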

[4] = read-out: Vascular cell adhesion molecule 1 (VCAM1), VCAM1 (gene 7412); assay: BSK_LPS_VCAM1: BioMAP Diversity Plus: LPS Assay for Vascular cell adhesion molecule 1 (VCAM1) Biomarker Activity (AID 2283086); conditions: primary human HUVEC with PBMC; actives raise or lower the signal
Procedure, shortened: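 Cells are dosed in an LPS-stimulated endothelial/mononuclear co-culture and, after 24 h, VCAM-1 is quantified by ELISA. Activity in either direction is fitted relative to the DMSO negative control.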

CD38, CD38 (gene 952) = assay: BSK_SAg_CD38: BioMAP Diversity Plus: SAg Assay for CD38 Biomarker Activity (AID 2283087); conditions: primary human HUVEC with PBMC; actives raise or lower the signal
Procedure, shortened: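 CD38 quantified by ELISA (fluorescence) in a superantigen-activated endothelial cell–PBMC co-culture at 24 h post-dose. Activity fitted in both directions relative to DMSO; parallel SRB and Alamar Blue cytotoxicity read-outs.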

CD40, CD40 (gene 958) = assay: BSK_SAg_CD40: BioMAP Diversity Plus: SAg Assay for CD40 Biomarker Activity (AID 2283088); conditions: primary human HUVEC with PBMC; actives raise or lower the signal
Procedure, shortened: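 Human umbilical vein endothelial cells co-cultured with PBMC; CD40 levels measured by ELISA with fluorescence read-out 24 h after chemical dosing. Gain or loss of signal fitted bidirectionally against DMSO baseline.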

CD69, CD69 (gene 969) = assay: BSK_SAg_CD69: BioMAP Diversity Plus: SAg Assay for CD69 Biomarker Activity (AID 2283089); conditions: primary human HUVEC with PBMC; actives raise or lower the signal;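 as to AC50: cell surface CD69 protein quantified by ELISA with fluorescence detection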
Procedure, shortened: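 Values derive from bidirectional fitting relative to DMSO vehicle. Cells: umbilical vein endothelium plus peripheral blood mononuclear cells, treated 24 h before fluorescent ELISA for CD69.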

[5] = read-out: Monocyte Chemoattractant Protein-1 (MCP1), CCL2 (gene 6347); assay: BSK_SAg_MCP1: BioMAP Diversity Plus: SAg Assay for Monocyte Chemoattractant Protein-1 (MCP1) Biomarker Activity (AID 2283090); conditions: primary human HUVEC with PBMC; actives raise or lower the signal
Procedure, shortened: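 Values derive from bidirectional fitting of ELISA-measured MCP1 against DMSO controls. Readings were taken 24 h after dosing human vascular endothelial cells co-cultured with peripheral blood mononuclear cells under superantigen stimulation.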

[6] = read-out: Monokine induced gamma interferon (MIG), CXCL9 (gene 4283); assay: BSK_SAg_MIG: BioMAP Diversity Plus: SAg Assay for Monokine induced gamma interferon (MIG) Biomarker Activity (AID 2283092); conditions: primary human HUVEC with PBMC; actives raise or lower the signal
Procedure, shortened: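 Values reflect bidirectional fitting of ELISA-measured MIG against DMSO vehicle, taken 24 h after dosing of a co-culture of human umbilical vein endothelial cells and peripheral blood mononuclear cells.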

[7] = BSK_SAg_PBMCCytotoxicity: PBMC Cytotoxicity Assessment in the BioMAP Diversity Plus: SAg Assay (AID 2283093); conditions: primary human HUVEC with PBMC;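 also: PBMC viability measured as Alamar Blue reduction fluorescence at 546/580 nm; fitted both ways against DMSO so a hit may be loss or gain of signal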;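 as to AC50: PBMC superantigen activated with SEB plus TSST-1 one hour after compound addition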
Procedure, shortened: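 Alamar Blue reduction (6 h, ex/em 546/580 nm) read after 90 h culture of PBMC pre-dosed 1 h then stimulated with SEB plus TSST-1, 20 ng/mL each. Gain or loss of signal fitted relative to DMSO.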

[8] = read-out: Interleukin-8 (IL8), CXCL8 (gene 3576); assay: BSK_SAg_IL8: BioMAP Diversity Plus: SAg Assay for Interleukin-8 (IL8) Biomarker Activity (AID 2283094); conditions: primary human HUVEC with PBMC; actives raise or lower the signal
Procedure, shortened: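 Chemicals were dosed onto a human endothelial–PBMC co-culture, and IL-8 was quantified by ELISA after 24 h. Both increases and decreases were fitted relative to DMSO.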

[9] = BSK_SAg_Proliferation: Cell Proliferation Assessment in the BioMAP Diversity Plus: SAg Assay (AID 2283095); conditions: primary human HUVEC with PBMC;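 also: relative cell number as total protein by SRB absorbance in sub-confluent culture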
Procedure, shortened: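 Absorbance of sulforhodamine B at 560 nm reports total protein in a human vascular endothelial/PBMC co-culture after 96 h chemical exposure. Gain or loss of signal is fitted in both directions against DMSO.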

[10] = BSK_SAg_SRB: Viability Assessment in the BioMAP Diversity Plus: SAg Assay (AID 2283096); conditions: primary human HUVEC with PBMC;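 also: cells read one day after compound addition; hits may be either gain or loss of signal compared with DMSO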
Procedure, shortened: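 SRB absorbance at 560 nm served as the viability read-out. Cells (HUVEC plus peripheral blood mononuclear cells) were TCA-fixed and stained 24 h post-dosing; activity fitted in both directions against DMSO controls.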

[11] = read-out: Macrophage colony-stimulating factor (MCSF), CSF1 (gene 1435); assay: BSK_LPS_MCSF: BioMAP Diversity Plus: LPS Assay for Macrophage colony-stimulating factor (MCSF) Biomarker Activity (AID 2283083); conditions: primary human HUVEC with PBMC; actives raise or lower the signal
Procedure, shortened: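 Human umbilical vein endothelial cells co-cultured with peripheral blood mononuclear cells were exposed to compound for 24 h. M-CSF levels were measured by ELISA, and bidirectional curve fitting used DMSO as the negative control and baseline.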

[12] = read-out: E-selectin (Homo sapiens) (UniProt P16581); assay: BSK_SAg_Eselectin: BioMAP Diversity Plus: SAg Assay for Eselectin Biomarker Activity (AID 2283091); conditions: primary human HUVEC with PBMC; actives raise or lower the signal
Procedure, shortened: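 HUVEC co-cultured with PBMC, compound dosed then read at 24 h; E-selectin measured by ELISA. Activity fitted bidirectionally against DMSO as negative control and baseline.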

[13] = read-out: Tumor necrosis factor (Homo sapiens) (UniProt P01375); assay: BSK_LPS_TNFa: BioMAP Diversity Plus: LPS Assay for Tumour Necrosis Factor alpha (TNFa) Biomarker Activity (AID 2283085); conditions: primary human HUVEC with PBMC; actives raise or lower the signal
Procedure, shortened: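 Cells (umbilical vein endothelium plus peripheral blood mononuclear cells) were dosed with chemical, incubated 24 h, then TNFa was quantified by ELISA; values derive from bidirectional fitting with DMSO as baseline.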

Measured: AC50

Chain of E-selectin (Homo sapiens) (P16581 whole entry, looked up): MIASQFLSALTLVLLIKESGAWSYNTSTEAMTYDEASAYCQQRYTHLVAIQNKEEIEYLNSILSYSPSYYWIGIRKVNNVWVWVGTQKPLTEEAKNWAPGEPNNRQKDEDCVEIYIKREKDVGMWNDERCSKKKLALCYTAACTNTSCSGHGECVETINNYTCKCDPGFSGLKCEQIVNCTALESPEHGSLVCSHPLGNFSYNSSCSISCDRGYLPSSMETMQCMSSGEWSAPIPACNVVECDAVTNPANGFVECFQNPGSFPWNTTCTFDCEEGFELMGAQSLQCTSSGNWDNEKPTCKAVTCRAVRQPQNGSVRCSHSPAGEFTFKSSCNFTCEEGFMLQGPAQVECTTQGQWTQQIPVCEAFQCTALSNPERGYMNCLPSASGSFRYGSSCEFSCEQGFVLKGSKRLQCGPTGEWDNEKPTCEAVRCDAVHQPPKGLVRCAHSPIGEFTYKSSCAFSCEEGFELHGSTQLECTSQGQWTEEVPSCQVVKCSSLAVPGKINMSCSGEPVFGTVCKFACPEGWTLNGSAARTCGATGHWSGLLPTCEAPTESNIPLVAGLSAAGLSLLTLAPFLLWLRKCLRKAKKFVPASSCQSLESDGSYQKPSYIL
Chain of Tumor necrosis factor (Homo sapiens) (P01375 whole entry, looked up): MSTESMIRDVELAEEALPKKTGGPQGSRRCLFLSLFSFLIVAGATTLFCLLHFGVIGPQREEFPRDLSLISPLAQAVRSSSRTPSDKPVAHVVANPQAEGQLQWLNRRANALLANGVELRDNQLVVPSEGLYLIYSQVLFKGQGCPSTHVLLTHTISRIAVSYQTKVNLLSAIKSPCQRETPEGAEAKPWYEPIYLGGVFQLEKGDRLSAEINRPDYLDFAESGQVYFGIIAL

CCC(C)c1cc([N+](=O)[O-])cc([N+](=O)[O-])c1OC(=O)OC(C)C (stereo not drawn)
inactive: [8]
active: [1] 14.3 µM | [2] 5.42 µM | [3] 16.2 µM | [4] 16.8 µM | CD38, CD38 (gene 952) 10.8 µM | CD40, CD40 (gene 958) 9.34 µM | CD69, CD69 (gene 969) 8.7 µM | [5] 12.2 µM | [6] 9.7 µM | [7] 28.3 µM | [9] 9.53 µM | [10] 20 µM

C=C(C)C(=O)OCCOCCOCCOC(=O)C(=C)C
inactive: [1] | [2] | [11] | [3] | [4] | CD38, CD38 (gene 952) | CD40, CD40 (gene 958) | [5] | [6] | [7] | [8] | [9] | [10]

c1ccc(CCc2ccccc2)cc1
active: [3] 31.1 µM | [4] 31.8 µM | CD38, CD38 (gene 952) 30.2 µM | CD40, CD40 (gene 958) 30.9 µM | [5] 31.5 µM | [12] 31.7 µM | [6] 34.1 µM | [7] 34.2 µM | [8] 31.6 µM | [10] 35.9 µM
inactive: [1] | [2]

CC(C)(N=C=O)c1cccc(C(C)(C)N=C=O)c1
inactive: [1] | [2] | [3] | [4] | CD38, CD38 (gene 952) | CD40, CD40 (gene 958) | [5] | [12] | [6] | [8] | [9] | [10]

c1ccc2cc(Nc3ccc(Nc4ccc5ccccc5c4)cc3)ccc2c1
inactive: [1] | [2] | [3] | [13] | [4] | CD38, CD38 (gene 952) | CD40, CD40 (gene 958) | [5] | [6] | [7] | [8] | [9] | [10]

Clc1cc(Cl)c(-c2c(Cl)c(Cl)cc(Cl)c2Cl)cc1Cl
inactive: [1] | [2] | [3] | [5] | [6] | [10]
active: [4] 3.5 µM | CD38, CD38 (gene 952) 15.6 µM | CD40, CD40 (gene 958) 16.3 µM | [12] 14.9 µM | [7] 17.4 µM | [8] 10 µM | [9] 14.3 µM

O=C(Nc1ccc2c(O)c(N=Nc3ccc(N=Nc4ccc(S(=O)(=O)O)cc4)cc3)c(S(=O)(=O)O)cc2c1)c1ccccc1
inactive: [1] | [2] | [11] | [3] | [4] | CD38, CD38 (gene 952) | CD40, CD40 (gene 958) | [5] | [6] | [7] | [8] | [9] | [10]

IC(I)I
inactive: [1] | [2] | [11] | [3] | [13] | [4] | CD38, CD38 (gene 952) | CD40, CD40 (gene 958) | [5] | [6] | [7] | [8] | [9] | [10]

CN(C)C(=O)Nc1ccc(Oc2ccc(Cl)cc2)cc1
active: [2] 5.86 µM
inactive: [1] | [3] | [4] | CD38, CD38 (gene 952) | CD40, CD40 (gene 958) | CD69, CD69 (gene 969) | [5] | [12] | [6] | [7] | [8] | [9] | [10]

CC1(C)CCC[C@]2(C)[C@H]3CCO[C@]3(C)CC[C@@H]12
active: CD40, CD40 (gene 958) 36.6 µM | [7] 31.8 µM and 33.4 µM | [9] 33.6 µM and 32.7 µM
inactive: [1] | [2] | [3] | [4] | CD38, CD38 (gene 952) | CD40, CD40 (gene 958) | [5] | [6] | [8] | [10]

CC(CN=Cc1ccccc1O)N=Cc1ccccc1O (stereo not drawn)
inactive: [1] | [2] | [11] | [3] | [4] | CD38, CD38 (gene 952) | CD40, CD40 (gene 958) | [5] | [6] | [7] | [8] | [9] | [10]
